The values below come from PubChem BioAssay (NCATS).

Records with an inconclusive call do not appear. Calls of active or inactive are those of the source. Unless noted, calls come from the whole dose curve; as a rule, active = well fitted curve in the direction sought with a large enough effect; inconclusive = small, poorly fitted or top-dose-only effect, or another doubt; inactive = no such curve, though single readings can be large; an effect the other way counts as inactive or inconclusive.

Test [1] can be described thus: Cell Viability - Jurkat (AID 426;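 active = dose-dependent loss of cell ATP signal giving a full or clear fitted curve, ranked by lower potency value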;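 note: potency is the fitted concentration of half-maximal effect; cells exposed to compound for 40 hours at 37 °C before ATP read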). To be noted: qHTS. In short, it runs like this:
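Seed 5000 Jurkat E6-1 cells/well; add compound; incubate 40 hr at 37 °C; add CellTiter-Glo; wait 20 min at room temperature; read luminescence. Fit concentration-response with Hill equation for AC50.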
On the technique in general: Quantitative high-throughput screening tests each substance at several concentrations.

The nature of test [2]: Cell Viability - NIH 3T3 (AID 541).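 Note: cells exposed to compound for 40 hours; plate controls were DMSO alone for no effect and tamoxifen positive control for full effect; nearly all actives have a fitted effect of over 25% in size.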 To be noted: NIH 3T3 cell viability, qHTS; activity change, negative = cytotoxicity: at 92.2 µM (top of the series). In short, it runs like this:
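AC50 values reflect concentration-dependent loss of intracellular ATP in NIH 3T3 cells after 40 hr treatment in complete culture medium, quantified by luciferase-based luminescence.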

Test [3] addresses Cytochrome P450 3A4 (Homo sapiens) (UniProt P08684). The experiment in a line: qHTS Assay for Inhibitors and Substrates of Cytochrome P450 3A4 (AID 884). Note: % is set by controls: 0 for no effect and ±100 for the full control effect; nearly all actives have a fitted effect of over 50% in size. To be noted: recombinant CYP3A4, Luciferin-PPXE luminescence; series mostly up to 57.1 µM. The procedure, abridged: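 20 nM human CYP3A4 with 25 uM Luciferin-PPXE (at KM) in 200 mM KPO4, preincubated 10 min with compound; NADPH regeneration started a 60 min RT reaction. Luciferin detected by luminescence, normalized to 57 uM ketoconazole as full inhibition.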

The nature of test [4]: MultiTox-Fluor Cytotoxicity Assay - LYMP1-002 - Dead Cells (AID 960).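 Note: 0% = DMSO and 100% = tetraoctylammonium bromide; nearly all actives have a fitted effect of over 60% in size.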 To be noted: LYMP1-002 lymphoblastoid cells, dead-cell protease fluorescence; series mostly up to 46.1 µM. In short, it runs like this: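 Acute cytotoxicity in a human lymphoblastoid line is scored as rising dead-cell protease signal after 16 hr exposure at 37 C, measured fluorometrically (485/520).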
Test [5] can be described thus: Cell Viability - LYMP2-013 (AID 970).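 Note: cells exposed to compound for 24 h at 37 °C; 0% = DMSO only and full inhibition = tetraoctylammonium bromide control; nearly all actives have a fitted effect of over 55% in size.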 To be noted: LYMP2-013 lymphoblastoid cells viability; series mostly up to 92.2 µM. In short, it runs like this:
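Acute toxicity was measured in human lymphoblastoid cells (2500/well) exposed to compound titrations for 24 hr, with ATP luminescence (CellTiter-Glo) as read-out and AC50 fitted by Hill equation.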

Test [6] is described as follows: qHTS assay for small molecule antagonists of peroxisome proliferator-activated receptor delta signaling (AID 588535; active = well fitted inhibition curve with a large enough effect in the signal ratio, with a control signal flat, not every such curve was filed as active; the % refers to the signal ratio;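 for max response: cells co-treated with a PPAR-delta agonist as stimulator during compound exposure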). To be noted: HEK293T PPARd-UAS-bla, beta-lactamase FRET ratio, 18 h; 460 nm channel. In short, it runs like this: (§1)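 Cell-based beta-lactamase assay in antagonist mode: 4000 HEK293T PPAR-delta-UAS-bla cells per well, 5 hr preincubation then 18 hr compound incubation at 37 C. IC50 obtained by Hill equation fitting.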

For test [7], the target named is Peroxisome proliferator-activated receptor delta (Homo sapiens) (UniProt Q03181). The description is as above. The conditions noted are these: HEK293T PPARd-UAS-bla, beta-lactamase FRET ratio, 18 h; series mostly up to 76.7 µM. In short, it runs like this: as §1
The target of test [8] is Peroxisome proliferator-activated receptor gamma (Homo sapiens) (UniProt P37231). The experiment in a line: qHTS assay for small molecule agonists of peroxisome proliferator-activated receptor gamma signaling (AID 588536; active = well fitted curve in the direction sought with a large enough effect in the signal ratio, with a control signal flat, not every such curve was filed as active; the % refers to the signal ratio;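 note: 0% = DMSO basal wells and 100% = rosiglitazone at 2 µM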). The conditions noted are these: HEK293 PPARg-UAS-bla, beta-lactamase ratio, 16 h, percent of rosiglitazone response, DMSO as zero; series mostly up to 76.7 µM. The procedure, abridged:
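GeneBLAzer PPAR-gamma-UAS-bla HEK293 cells in 1% charcoal/dextran-treated FBS medium were treated 16 h at 37 C with compounds. Beta-lactamase activity was read by CCF4 ratio (460/530 nm). Response was normalized to 2 uM rosiglitazone (100%) and DMSO, then Hill-fitted for EC50 and efficacy.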

Test [9] concerns the target Vitamin D3 receptor (Homo sapiens) (UniProt P11473). Briefly: qHTS assay for small molecule antagonists of vitamin D receptor signaling (AID 588541; calls by dose curve;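 note: receptor activated by calcitriol during compound treatment; % is set by controls: 0 for no effect and ±100 for the full control effect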). The conditions noted are these: HEK293T VDR-UAS-bla, beta-lactamase ratio, antagonist mode; series mostly up to 76.7 µM. In short, it runs like this:
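Antagonist-mode beta-lactamase reporter assay: HEK293T VDR-UAS-bla cells were exposed to titrated compound alongside 1-alpha,25-dihydroxyvitamin D3 at 3 nM final for 16 h. Values were normalized to the 50 nM agonist control and DMSO basal, with IC50 and efficacy from Hill equation fits.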

The target is the same in test [10]. Briefly: qHTS assay for small molecule agonists of vitamin D receptor signaling (AID 588543; calls by dose curve;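 note: 0% = DMSO basal and 100% = reference agonist control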). The conditions noted are these: HEK293T VDR-UAS-bla, beta-lactamase ratio, 16 h; series mostly up to 76.8 µM. In short, it runs like this: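 Reporter cells (HEK293T, VDR-UAS-bla) were seeded in medium with 2% charcoal-stripped serum and incubated 5 h, then compounds in concentration series were added for 16 h at 37 °C. Stimulation was scaled between DMSO basal and 50 nM 1α,25-dihydroxyvitamin D3.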

Test [11] deals with Thyroid hormone receptor beta (Homo sapiens) (UniProt P10828). The experiment in a line: qHTS assay for small molecule agonists of thyroid hormone receptor beta signaling (AID 588545; calls by dose curve;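 note: 0% = DMSO only and 100% = 10 nM T3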). The conditions noted are these: TR-UAS-bla GripTite HEK 293, beta-lactamase ratio, agonist mode, 18 h; series mostly up to 76.7 µM. In short, it runs like this: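 TR-UAS-bla-GripTite HEK 293 cells in medium with 2% charcoal/dextran FBS, 0.1 mM NEAA and 1 mM sodium pyruvate were treated with titrated compounds for 18 hrs at 37 C. Beta-lactamase reporter was read with CCF4 dye (ex 405, em 460/530 nm); EC50 from Hill fits.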

Test [12] addresses Voltage-gated inwardly rectifying potassium channel KCNH2 (Homo sapiens) (UniProt Q12809). The experiment in a line: qHTS Assay for Small Molecule Inhibitors of the Human hERG Channel Activity (AID 588834).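 Note: top concentration of the series differs between compounds; % is set by controls: 0 for no effect and ±100 for the full control effect; lower thallium flux fluorescence means stronger hERG block; nearly all actives have a fitted effect of over 50% in size.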 To be noted: U2OS BacMam hERG, FluxOR thallium flux fluorescence; series mostly up to 92.2 µM. In short, it runs like this: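 hERG-BacMam U2OS, 2000 cells/well; 0.7X FluxOR loading 1 hr RT dark; cpd ~10 min 37 °C; stim buffer; FDSS fluorescence 2 min @ 1 s; AC50 Hill fit.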

Test [13] in a line: qHTS assay for small molecule activators of the p53 signaling pathway (AID 651743; active = well fitted activation curve with a large enough effect in the signal ratio, not every such curve was filed as active; the % refers to the signal ratio; note: % of control where 0% means no effect). The conditions noted are these: HCT-116 p53RE-bla, beta-lactamase FRET ratio, 16 h; activation: stronger effect = higher value. The procedure, abridged:
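Screen for p53 pathway agonists uses stably transfected p53RE-bla HCT-116 cells, 4,000 per well, treated 16 h at 37 C with compounds in DMSO.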

A short description of test [14]: qHTS assay for small molecule disruptors of the mitochondrial membrane potential - 1 hr assay (AID 651754; calls by dose curve; note: % is set by controls: 0 for no effect and ±100 for the full control effect; nearly all actives have a fitted effect of over 35% in size). To be noted: series mostly up to 92.2 µM. In short, it runs like this:
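Steps: seed HepG2 cells and let attach overnight; pin-transfer compound or vehicle; incubate 1 hr at 37C; add Mito-MPS dye for 30 min; read two-channel fluorescence for monomer and aggregate forms.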

Test [15] concerns the target Tumor necrosis factor (Homo sapiens) (UniProt P01375). Briefly: qHTS assay to identify small molecules that stimulate Tumor Necrosis Factor-alpha (TNF-alpha) secretion (AID 651757; active = well fitted curve in the direction sought with a large enough effect in the signal ratio; the % refers to the signal ratio; note: 0% is about no effect). To be noted: Human cells, HTRF 665/615 ratio; series mostly up to 92.2 µM. In short, it runs like this:
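Secreted TNF-alpha from compound-treated THP-1 cells (17 hrs, 37 C) was quantified with a homogeneous time-resolved fluorescence antibody assay.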

Test [16] has as its target Nuclear receptor ROR-gamma (Homo sapiens) (UniProt P51449). Briefly: qHTS assay for small molecule antagonists of the retinoid-related orphan receptor gamma (ROR-gamma) signaling pathway (AID 651802).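 Note: CHO cells with doxycycline-induced ROR-gamma expression; luciferase reporter luminescence driven by ROR response element; % is set by controls: 0 for no effect and ±100 for the full control effect; nearly all actives have a fitted effect of over 60% in size.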 To be noted: ROR-gamma antagonist cell reporter assay; series mostly up to 92.2 µM. The procedure, abridged:
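Antagonism is scored as a fall in luminescence from a RORE-luciferase reporter in CHO cells expressing ROR under a TET-inducible promoter, measured 16hr after doxycycline induction in the presence of compound.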

Test [17] in a line: qHTS assay for small molecule activators of the human pregnane X receptor (PXR) signaling pathway (AID 720659; call rule not given here; note: 0% is about no effect). To be noted: DPX-2 HepG2 CYP3A4-luciferase, 24 h; series mostly up to 92.3 µM.
Test [18] in a line: Cell Viability - LYMP1-003 - Assay at 24 hr (AID 963).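 Note: plate controls were DMSO only for no effect and tetraoctylammonium bromide positive control for full effect.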 The conditions noted are these: LYMP1-003 lymphoblastoid cell viability; series mostly up to 92.2 µM. The procedure, abridged: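 Acute toxicity in LYMP1-003 lymphoblastoid cells: 24 hr compound treatment at 37 C, ATP measured with CellTiter-Glo after 30 min at room temperature. AC50 derived by fitting the Hill equation to qHTS titrations.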

Test [19] can be described thus: Cellular Toxicity (caspase-3) SK-N-SH (AID 661).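 Note: 0% = DMSO basal and 100% = 10 µM staurosporine.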 To be noted: SK-N-SH caspase-3 activation, qHTS, DMSO as zero, staurosporine as full; series mostly up to 91.7 µM. The procedure, abridged:
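Caspase 3/7 activation is measured as a luminescence increase from aminoluciferin released by substrate cleavage in SK-N-SH cells after 16 hr compound treatment; values are AC50 from concentration-response curves.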

Test [20] can be described thus: qHTS assay for small molecule agonists of the antioxidant response element (ARE) signaling pathway (AID 651741; active = well fitted activation curve with a large enough effect in the signal ratio; the % refers to the signal ratio; note: % of control where 0% means no effect). To be noted: HepG2 ARE-bla reporter, beta-lactamase FRET ratio, 16 h; series mostly up to 96 µM. In short, it runs like this: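 Seeding 2,000 ARE-bla HepG2 cells per well preceded a 5 h incubation at 37 C/5% CO2 and a 16 h compound exposure at 37 C. Beta-lactamase reporter activity was then quantified by fluorescence after 2 h with LiveBLAzer B/G FRET substrate.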

Peroxisome proliferator-activated receptor gamma (Homo sapiens), sequence (P37231 whole entry, looked up): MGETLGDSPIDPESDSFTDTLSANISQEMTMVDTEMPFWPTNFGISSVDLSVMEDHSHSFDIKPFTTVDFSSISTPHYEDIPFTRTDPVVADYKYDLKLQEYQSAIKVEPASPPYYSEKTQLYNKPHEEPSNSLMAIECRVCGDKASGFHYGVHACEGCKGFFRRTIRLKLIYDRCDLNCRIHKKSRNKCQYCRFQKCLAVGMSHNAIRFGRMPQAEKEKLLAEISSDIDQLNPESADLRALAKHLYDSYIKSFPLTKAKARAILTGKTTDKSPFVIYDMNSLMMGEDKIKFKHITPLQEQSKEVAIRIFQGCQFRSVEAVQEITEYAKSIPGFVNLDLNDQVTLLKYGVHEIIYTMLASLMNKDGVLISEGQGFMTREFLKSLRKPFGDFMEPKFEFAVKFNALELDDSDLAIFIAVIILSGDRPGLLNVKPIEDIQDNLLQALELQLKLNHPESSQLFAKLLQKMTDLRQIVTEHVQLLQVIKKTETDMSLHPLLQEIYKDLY
Voltage-gated inwardly rectifying potassium channel KCNH2 (Homo sapiens), sequence (Q12809 whole entry, looked up): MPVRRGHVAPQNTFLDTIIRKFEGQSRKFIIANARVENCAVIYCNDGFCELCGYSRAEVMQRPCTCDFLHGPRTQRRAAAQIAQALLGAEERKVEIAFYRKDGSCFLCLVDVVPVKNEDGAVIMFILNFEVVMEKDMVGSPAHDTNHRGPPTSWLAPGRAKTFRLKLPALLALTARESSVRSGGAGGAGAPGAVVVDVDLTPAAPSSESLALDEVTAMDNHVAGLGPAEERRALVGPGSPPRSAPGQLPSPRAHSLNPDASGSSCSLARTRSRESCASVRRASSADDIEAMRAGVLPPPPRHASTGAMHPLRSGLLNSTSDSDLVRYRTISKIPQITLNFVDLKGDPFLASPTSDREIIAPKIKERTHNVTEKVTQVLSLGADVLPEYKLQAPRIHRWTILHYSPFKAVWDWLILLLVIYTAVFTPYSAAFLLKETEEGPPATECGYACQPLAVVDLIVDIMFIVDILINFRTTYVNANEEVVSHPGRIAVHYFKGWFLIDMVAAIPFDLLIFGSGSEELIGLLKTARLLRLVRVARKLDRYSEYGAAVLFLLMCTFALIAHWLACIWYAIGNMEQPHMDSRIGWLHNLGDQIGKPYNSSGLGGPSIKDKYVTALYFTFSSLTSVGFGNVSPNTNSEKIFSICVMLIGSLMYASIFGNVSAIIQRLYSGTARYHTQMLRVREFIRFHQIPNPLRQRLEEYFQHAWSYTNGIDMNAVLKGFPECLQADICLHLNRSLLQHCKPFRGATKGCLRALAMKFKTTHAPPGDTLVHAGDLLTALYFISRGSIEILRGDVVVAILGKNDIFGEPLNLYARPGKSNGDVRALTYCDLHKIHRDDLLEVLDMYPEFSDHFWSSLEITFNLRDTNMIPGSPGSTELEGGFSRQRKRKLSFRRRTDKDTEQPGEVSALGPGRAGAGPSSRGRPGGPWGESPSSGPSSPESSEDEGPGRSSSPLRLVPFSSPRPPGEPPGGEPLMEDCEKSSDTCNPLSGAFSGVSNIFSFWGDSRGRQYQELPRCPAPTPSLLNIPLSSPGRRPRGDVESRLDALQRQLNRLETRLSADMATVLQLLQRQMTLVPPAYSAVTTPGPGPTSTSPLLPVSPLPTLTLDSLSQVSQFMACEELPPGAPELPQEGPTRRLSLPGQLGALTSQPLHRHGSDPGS
Vitamin D3 receptor (Homo sapiens), sequence (P11473 whole entry, looked up): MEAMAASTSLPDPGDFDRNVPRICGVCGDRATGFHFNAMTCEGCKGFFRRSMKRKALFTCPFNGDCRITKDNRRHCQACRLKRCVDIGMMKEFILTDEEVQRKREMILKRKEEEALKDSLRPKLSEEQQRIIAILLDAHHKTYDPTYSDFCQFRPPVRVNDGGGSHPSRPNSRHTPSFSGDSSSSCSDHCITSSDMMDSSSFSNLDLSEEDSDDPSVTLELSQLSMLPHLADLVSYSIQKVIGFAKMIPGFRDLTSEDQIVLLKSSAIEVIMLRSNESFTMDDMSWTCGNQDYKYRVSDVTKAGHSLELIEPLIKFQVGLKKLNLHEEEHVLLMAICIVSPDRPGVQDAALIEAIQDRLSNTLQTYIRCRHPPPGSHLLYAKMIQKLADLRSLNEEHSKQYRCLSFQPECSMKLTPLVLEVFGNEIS
Peroxisome proliferator-activated receptor delta (Homo sapiens), sequence (Q03181 whole entry, looked up): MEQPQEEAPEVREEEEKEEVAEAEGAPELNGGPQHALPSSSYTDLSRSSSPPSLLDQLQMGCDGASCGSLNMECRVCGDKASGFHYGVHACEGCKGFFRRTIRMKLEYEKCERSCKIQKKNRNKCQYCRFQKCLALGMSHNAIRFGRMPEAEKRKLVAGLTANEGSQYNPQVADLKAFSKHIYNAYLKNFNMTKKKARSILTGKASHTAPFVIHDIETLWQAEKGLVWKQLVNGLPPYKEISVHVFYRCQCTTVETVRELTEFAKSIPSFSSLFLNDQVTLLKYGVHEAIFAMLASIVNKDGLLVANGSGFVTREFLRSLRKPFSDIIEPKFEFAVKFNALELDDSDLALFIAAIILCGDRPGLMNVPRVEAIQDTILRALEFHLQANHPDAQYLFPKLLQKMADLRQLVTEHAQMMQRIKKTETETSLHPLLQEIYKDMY
Nuclear receptor ROR-gamma (Homo sapiens), sequence (P51449 whole entry, looked up): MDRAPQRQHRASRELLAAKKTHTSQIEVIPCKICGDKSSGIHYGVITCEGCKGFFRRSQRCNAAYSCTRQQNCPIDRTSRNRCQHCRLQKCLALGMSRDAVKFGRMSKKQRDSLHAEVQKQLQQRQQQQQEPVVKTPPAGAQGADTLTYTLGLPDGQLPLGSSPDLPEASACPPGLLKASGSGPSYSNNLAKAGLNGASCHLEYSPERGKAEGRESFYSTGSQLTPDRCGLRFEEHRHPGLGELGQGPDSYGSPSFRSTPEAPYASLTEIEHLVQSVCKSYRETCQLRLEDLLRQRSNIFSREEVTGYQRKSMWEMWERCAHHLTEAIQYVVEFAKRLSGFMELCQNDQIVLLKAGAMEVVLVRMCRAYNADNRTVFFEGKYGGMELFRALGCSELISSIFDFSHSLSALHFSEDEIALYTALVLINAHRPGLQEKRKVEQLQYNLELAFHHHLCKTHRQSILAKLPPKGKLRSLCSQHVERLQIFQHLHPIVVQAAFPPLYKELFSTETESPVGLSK
Cytochrome P450 3A4 (Homo sapiens), sequence (P08684 whole entry, looked up): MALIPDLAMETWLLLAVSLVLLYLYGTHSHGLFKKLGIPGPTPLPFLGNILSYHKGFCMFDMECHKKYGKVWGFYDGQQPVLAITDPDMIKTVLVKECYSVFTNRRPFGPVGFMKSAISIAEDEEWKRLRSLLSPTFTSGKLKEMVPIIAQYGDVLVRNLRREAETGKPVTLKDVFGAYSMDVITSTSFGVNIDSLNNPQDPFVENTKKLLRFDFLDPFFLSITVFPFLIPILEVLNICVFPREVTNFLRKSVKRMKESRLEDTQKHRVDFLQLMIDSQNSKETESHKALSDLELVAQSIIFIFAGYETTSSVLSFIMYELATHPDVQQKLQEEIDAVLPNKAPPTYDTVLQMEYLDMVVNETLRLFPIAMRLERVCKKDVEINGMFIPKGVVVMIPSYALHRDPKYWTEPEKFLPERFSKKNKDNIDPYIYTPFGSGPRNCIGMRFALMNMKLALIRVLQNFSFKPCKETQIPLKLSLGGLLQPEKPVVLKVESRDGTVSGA
Tumor necrosis factor (Homo sapiens), sequence (P01375 whole entry, looked up): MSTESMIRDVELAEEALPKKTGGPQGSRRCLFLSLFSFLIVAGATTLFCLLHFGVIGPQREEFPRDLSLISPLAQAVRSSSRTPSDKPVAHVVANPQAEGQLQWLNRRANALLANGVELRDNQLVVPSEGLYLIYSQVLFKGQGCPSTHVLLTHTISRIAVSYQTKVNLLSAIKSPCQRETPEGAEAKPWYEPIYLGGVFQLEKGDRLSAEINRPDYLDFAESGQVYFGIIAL
Thyroid hormone receptor beta (Homo sapiens), sequence (P10828 whole entry, looked up): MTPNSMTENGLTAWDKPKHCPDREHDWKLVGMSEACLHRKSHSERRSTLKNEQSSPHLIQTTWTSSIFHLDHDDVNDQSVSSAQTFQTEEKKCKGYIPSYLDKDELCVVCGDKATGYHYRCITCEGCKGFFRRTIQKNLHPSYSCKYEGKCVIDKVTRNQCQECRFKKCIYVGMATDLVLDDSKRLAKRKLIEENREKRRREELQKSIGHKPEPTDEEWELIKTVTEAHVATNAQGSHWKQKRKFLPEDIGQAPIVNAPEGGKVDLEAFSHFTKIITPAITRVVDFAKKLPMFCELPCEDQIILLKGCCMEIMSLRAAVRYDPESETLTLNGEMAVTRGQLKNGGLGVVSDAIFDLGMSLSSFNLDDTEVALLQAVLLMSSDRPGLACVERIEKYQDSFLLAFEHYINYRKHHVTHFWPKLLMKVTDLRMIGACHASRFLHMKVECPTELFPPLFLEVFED

For `CCCCCCCCC1CO1` (stereo unspecified), the Potency in test [1] is > 92 µM (inactive). Also, the activity change, negative = cytotoxicity in [2] was -9.26% (inactive). In addition, the Potency result in [3], in test [4], in test [5], in test [9], in [10] and in test [11] was “inactive” each time. Besides, the Potency entry in test [12], in test [14], in test [15] and in [16] was “inactive” throughout. For the same compound, the max response in [6] is -10.9%. Moreover, the outcome in test [7], in test [8] and in test [17] was inactive. Moreover, in test [13], the activation is -2.83% (inactive).
Turning to `Cc1ccc(N)cc1[N+](=O)[O-]`, the Potency in [1] is > 92 µM (inactive). For the same compound, the Potency entry in test [18], in test [5], in test [9], in [10], in test [11] and in [12] was “inactive” in each case. In addition, the Potency entry in test [14], in [15] and in test [16] was “inactive” in each case. Further, the max response in [6] was found to be 35.9%. The result in test [7], in [8] and in test [17] was inactive. Further, the activation in test [13] is -0.0251% (inactive).
As to `Cc1c(N)cccc1Cl`, the Potency in test [1] is > 92 µM (inactive). The activity change, negative = cytotoxicity in [2] is -0.783% (inactive). For the same compound, the result in test [19], in [7], in test [8] and in test [17] was inactive. Also, the Potency result in test [3], in [4], in [18], in test [5], in [9] and in test [10] was “inactive” throughout. Besides, the Potency result in [11], in test [12], in test [20], in test [14], in test [15] and in test [16] was “inactive” each time. In [6], the max response was -10%. Besides, in test [13], the activation is -0.236% (inactive).
Take `O=[N+]([O-])c1ccc(F)cc1F`: the Potency in [1] is > 92 µM (inactive). Besides, the result in test [19], in test [7], in test [8] and in test [17] was inactive. For the same compound, the Potency entry in test [3], in test [4], in test [18], in [5], in [9] and in [10] was “inactive” each time. In addition, the Potency entry in [11], in test [12], in test [20], in test [14], in test [15] and in test [16] was “inactive” in each case. Also, the max response in [6] stood at 10.2%. The activation in test [13] was -3.21% (inactive).
Turning to `NC(=O)c1ccc([N+](=O)[O-])cc1`, the Potency in [1] is > 92 µM (inactive). The activity change, negative = cytotoxicity in test [2] was -5.57% (inactive). For the same compound, the compound was classed as inactive in test [19], in test [7], in test [8] and in test [17]. The Potency entry in test [3], in [4], in test [5], in test [9], in test [10] and in test [11] was “inactive” throughout. Further, the Potency result in test [12], in [20], in test [14], in test [15] and in [16] was “inactive” in each case. Further, the max response in test [6] is 16.9%. In test [13], the activation is -4.76% (inactive).
Consider `CCCCNCC`, for which the Potency in test [1] is > 92 µM (inactive). Moreover, in [2], the activity change, negative = cytotoxicity was -8.38% (inactive). The compound was called inactive in test [19], in test [7], in test [8] and in test [17]. Besides, the Potency entry in test [3], in [4], in test [5], in [20], in test [14] and in test [15] was “inactive” each time. In addition, the Potency result in test [16] was “inactive”. The max response in [6] was -21.4%.
As to `CCCCCCc1ccc(-c2ccc(C#N)cc2)cc1`, the Potency in test [1] is > 92 µM (inactive). Further, in [2], the activity change, negative = cytotoxicity is -12.5% (inactive). For the same compound, the Potency result in test [3], in test [4], in test [5], in [11], in test [14] and in test [15] was “inactive” throughout. In addition, the max response in test [6] was determined as 11%. In addition, the outcome in test [7] and in test [17] was inactive. Further, in test [13], the activation was 1.83% (inactive).
